Compound activity (PubChem)
Gal4-VP16 FLuc: VP16 counterscreen qHTS for inhibitors of ROR gamma transcriptional activity; Potency, µM (titrated, usually from 53.6 µM), inactives show at the top dose activity, negative = inhibition, most hits filed as inhibitors; Drosophila S2 Gal4-VP16 UAS-luciferase, luminescence, 20 h; 310,000 tested, 3.5% active;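 note: Gal4-VP16 expression switched on by copper sulfate through the metallothionein promoter; nearly all actives have a fitted effect of over 50% in size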
TDP1 cell noCPT: qHTS for Inhibitors of human tyrosyl-DNA phosphodiesterase 1 (TDP1): qHTS in cells in absence of CPT; DT40 Tdp1-/- hTDP1 cells, no CPT, ATP luminescence, 48 h; Potency, µM (titrated, usually from 46.2 µM), without a hit: at the highest dose activity change, negative = growth inhibition, most hits filed as inhibitors; 420,000 tested, 15% active; note: nearly all actives have a fitted effect of over 55% in size
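DT40 Tdp1-/-;hTDP1 cells, no CPT (DMSO vehicle only), 400 cells/well; compounds pin-transferred; ≥48 hr, 37 °C; CellTiter-Glo 30 min RT dark, luminescence read.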
ALOX12 inh: Primary qHTS assay for inhibitors of human arachidonate 12S-lipoxygenase (ALOX12): Round 2; 580,000 tested, 1.1% active; Polyunsaturated fatty acid lipoxygenase ALOX12 (Homo sapiens), P18054; AID 1671190, 2021; purified 12hLO, xylenol orange hydroperoxide absorbance; Potency, µM (highest dose often 108 µM), for inactives: at the top dose activity change, negative = inhibition, actives largely listed as inhibitors
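Purified human 12hLO (150 nM final) in 25 mM Hepes, 0.01% Triton X-100, pH 7.0 was preincubated 15 min at room temperature with compound. Then 40 uM arachidonic acid was added, 30 min. Hydroperoxide was read by Fe-XO absorbance ratio 573/405 nm.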
ELG1 repair inh: qHTS screen for small molecules that inhibit ELG1-dependent DNA repair in human embryonic kidney (HEK293T) cells expressing luciferase-tagged ELG1; HEK293T ELG1-luciferase reporter, luminescence, 16 h; DNA damage induced by 5-fluorouridine; AID 504467, 2011; Potency, µM (highest dose often 46.1 µM), for the others: at the top dose activity change, negative = inhibition, hits mostly inhibitors; 330,000 tested, 2.3% active; note: nearly all actives have a fitted effect of over 55% in size
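5-Fluorouridine DNA damage + compound/DMSO, 2,000 cells/well, 16 h, 37 °C/5% CO2. ONE-Glo, 30 min RT, luminescence. Readout = decrease in reporter signal.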
DT40 TDP1 CPT: qHTS for Inhibitors of human tyrosyl-DNA phosphodiesterase 1 (TDP1): qHTS in cells in presence of CPT; chicken DT40 Tdp1-/-;hTDP1 cells + 20 nM CPT, ATP luminescence, 48 h; Potency, µM (highest dose often 46.2 µM), for inactives: top-dose activity change, negative = growth inhibition, hits mostly inhibitors; 420,000 tested, 12% active; AID 686979, 2013; note: nearly all actives have a fitted effect of over 55% in size
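Chicken DT40 Tdp1-/- cells complemented with human TDP1, 400 cells/well, exposed to compounds plus 20 nM camptothecin for at least 48 h at 37 C; viability read as ATP content by CellTiter-Glo luminescence.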
RORg inh: qHTS for inhibitors of ROR gamma transcriptional activity; Nuclear receptor ROR-gamma (Mus musculus), P51450; Drosophila S2 Gal4-RORgamma UAS-luciferase reporter, 20 h; Potency, µM (doses to about 53.6 µM), for the others: at the top dose activity change, negative = inhibition, most hits filed as inhibitors; 310,000 tested, 5.4% active; note: nearly all actives have a fitted effect of over 60% in size
Target sequence (P51450 whole entry, looked up, the tested form may be a part): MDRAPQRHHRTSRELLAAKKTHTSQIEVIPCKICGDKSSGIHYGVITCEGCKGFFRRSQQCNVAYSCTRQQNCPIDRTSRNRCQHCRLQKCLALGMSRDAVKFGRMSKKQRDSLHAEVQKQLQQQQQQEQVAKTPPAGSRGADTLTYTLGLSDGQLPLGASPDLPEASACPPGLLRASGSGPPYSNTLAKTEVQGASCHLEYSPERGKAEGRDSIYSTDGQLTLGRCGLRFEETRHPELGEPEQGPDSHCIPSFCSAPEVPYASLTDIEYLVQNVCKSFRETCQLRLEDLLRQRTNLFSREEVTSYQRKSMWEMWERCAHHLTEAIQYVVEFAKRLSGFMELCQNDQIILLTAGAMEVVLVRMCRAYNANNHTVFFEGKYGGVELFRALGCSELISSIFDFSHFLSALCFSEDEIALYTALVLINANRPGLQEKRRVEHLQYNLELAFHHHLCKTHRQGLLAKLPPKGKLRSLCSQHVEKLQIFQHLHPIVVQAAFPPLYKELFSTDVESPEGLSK
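In this cell-based reporter format, copper sulfate (700 uM final) drives Gal4–ROR gamma fusion expression from a metallothionein promoter in Drosophila Schneider cells; compounds preincubated 1 hr, reporter read after 20 hr at ambient temperature.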
Active calls of the source: *; ? = inconclusive; / = no result shown; [ ] = dose if it differs, or a comment. In the library only some 15% were active in any assay of this set; here they are far more common. Calls come from the whole dose curve; as a rule, active = well fitted curve in the direction sought with a large enough effect; inconclusive = small, poorly fitted or top-dose-only effect, or another doubt; inactive = no such curve, though single readings can be large; an effect the other way counts as inactive or inconclusive. % is set by controls: 0 for no effect and ±100 for the full control effect; potency is the fitted concentration of half-maximal effect.

SMILES	Gal4-VP16 FLuc	TDP1 cell noCPT	ALOX12 inh	ELG1 repair inh	DT40 TDP1 CPT	RORg inh
COC(=O)c1ccc(C)c(NC(=S)NCc2ccc(Cl)cc2)c1	14µM*	?	-17%	2%	?	8.9µM*
COc1cccc(CN2CCN(C(=O)c3cccc4ccccc34)CC2)c1	2%	11%	-21%	-16%	-2%	-8%
CCN(CC(=O)NCc1cccs1)C(=O)c1ccc(S(=O)(=O)N(C)c2ccccc2)cc1	/	?	11%	?	?	/
CCOc1ccc2oc(C(=O)N(C)CCc3ccc(OC)c(OC)c3)c(C)c2c1	/	?	-25%	18µM*	21µM*	/
O=C(CCCn1c(=O)c2ccccc2n(CC(=O)Nc2ccc(F)cc2F)c1=O)NCc1ccccc1Cl	/	?	-30%	/	16µM*	/
CNc1nc(NCCOc2ccccc2)c2sccc2n1	/	21µM*	/	/	18µM*	/
CC(=O)N(c1ccc(N(C(C)=O)S(=O)(=O)c2ccccc2)cc1)S(=O)(=O)c1ccccc1	7%	?	2%	-20%	-12%	8%
COc1ccc(/C=N/S(=O)(=O)c2ccc(C)cc2)cc1	2%	8%	-9%	3%	1%	6%
Cc1oc2ncnc(N3CCCCC3)c2c1C(=O)N1CCN(c2cccc(C(F)(F)F)c2)CC1	/	13µM*	-29%	/	16µM*	/
Cc1nc2ccccc2nc1SCC(=O)c1ccccc1	?	7.3µM*	-15%	?	?	-14%
COc1cc(NC(=O)c2cc3cccc(OC)c3o2)cc(C(=O)Nc2cccc(C(F)(F)F)c2)c1	-5%	5.2µM*	-11%	12µM*	6.5µM*	26%
COc1ccc(-n2c(C)c(C)c3c(N)ncnc32)cc1	-10%	?	-10%	10µM*	?	-12%
C=CCn1cc2c3c(cccc31)[C@H](CC(C)C)N[C@H](C(=O)NC1CCCC1)C2	/	/	-4%[176 µM]	/	/	/
Cc1nn(-c2ccc3nncn3n2)c2c1C(c1ccc(OC(C)C)cc1)CC(=O)N2 (configuration not stated)	/	/	4%	/	/	/
CC[N+](C)(C)CCOC1CC2CCC1(C)C2(C)C (configuration not stated)	/	/	8%	/	/	/
COC(=O)c1ccc(NC(=O)Cn2ncn3nc(-c4cc(C)ccc4C)cc3c2=O)cc1	/	/	0%	/	/	/
CC(/C=N/NC(=S)Nc1cccc(S(=O)(=O)N(C)C)c1)c1ccccc1 (configuration not stated)	-15%	?	-15%	4%	?	-30%
O=C(CCCC(=O)OCC(=O)c1cccc([N+](=O)[O-])c1)Nc1cc(C(F)(F)F)ccc1Cl	/	/	-20%	/	/	/
O=Cc1ccc(I)cc1	/	4µM*	/	/	1.6µM*	/
CCOC(=O)c1cc2c(ccn2C)n1CC(=O)Nc1ccc(F)cc1	8%	-21%	4%	-10%	23µM*	9%
CN(C)CC(CCC(CN(C)C)C(=O)c1ccccc1)C(=O)c1ccccc1 (configuration not stated)	10µM*	1.6µM*	/	?	1.5µM*	7.1µM*
CCOC(=O)c1c(C2COc3ccccc3O2)csc1NC(=O)c1ccco1 (configuration not stated)	-11%	11µM*	?	?	14µM*	3%
COc1ccc(S(=O)(=O)N2CCSC2c2ccc(OC)c(OC)c2)cc1 (configuration not stated)	-2%	16µM*	?	23µM*	?	15%
Cc1sc2nc(CC(=O)N3CCCC3)[nH]c(=O)c2c1C	6%	-13%	-2%	8%	-16%	16%
Cc1ccc(CN2C(=O)CCC2C(=O)NCCN2CCN(c3cccc(Cl)c3)CC2)cc1 (configuration not stated)	16%	15µM*	5%	-22%	?	1%
SMILES	Gal4-VP16 FLuc	TDP1 cell noCPT	ALOX12 inh	ELG1 repair inh	DT40 TDP1 CPT	RORg inh
CN(Cc1ccccc1NS(=O)(=O)c1ccc(Cl)cc1)C1CCCCC1	2%	-29%	-11%	-4%	?	2%
COc1ccc2nc(/N=C(\N)NC(=O)C(C)(C)C)nc(C)c2c1	-11%	?	-8%	20%	-18%	-39%
CC(NCC(=O)NC1CCCCC1)c1cccc(C(F)(F)F)c1 (configuration not stated)	/	/	41%	/	/	/
COCCOCc1nc(C2CCN(C(=O)Nc3ccc(OC)c(OC)c3)CC2)no1	/	/	51%	/	/	/
C=Cn1cc[n+](CC(=O)c2cc(C(C)(C)C)c(O)c(C(C)(C)C)c2)c1	-13%	16µM*	15%	?	15µM*	?
O=c1oc2ccc3ccccc3c2cc1-c1ccccc1	/	/	-18%	/	/	/
CC1(C)CC[C@]2(C(=O)n3ccnc3)CC[C@]3(C)[C@H](C(=O)C=C4[C@@]5(C)C=C(C#N)C(=O)C(C)(C)[C@@H]5CC[C@]43C)[C@@H]2C1	/	0.65µM*	?	/	0.58µM*	/
CCOC(=O)[C@@H]1[C@H]2COc3ccc(Br)cc3[C@@H]2N2C(=O)N(c3ccc(F)cc3)C(=O)[C@@]12C	/	?	-2%	-1%	?	/
CCOC(=O)c1ccc(Nc2nc(N)c3cc(OC)c(OC)cc3n2)cc1	?	21µM*	?	-24%	7.3µM*	-43%
CCC(=O)N1CCc2cc(OC)c(OC)cc2C1COc1ccc(OC)cc1 (configuration not stated)	8%	-20%	2%	?	-16%	7%
O=c1[nH]c2cc3c(cc2cc1CN(Cc1nnnn1CC1CCCO1)C1CCCCC1)OCO3 (configuration not stated)	-4%	?	-14%	?	?	12%
O=C(CSc1nc(-c2ccc(F)cc2)[nH]c1-c1ccccc1)NCC1CCCO1 (configuration not stated)	/	16µM*	-21%	/	29µM*	/
S=C(Nc1cc(Cl)cc(Cl)c1)N1CCCC1	?	13%	/	-4%	3%	5µM*
COc1ccc(S(=O)(=O)N(C)C[C@H]2Oc3c(NC(=O)Nc4ccccc4)cccc3C(=O)N([C@H](C)CO)C[C@@H]2C)cc1	/	?	-4%	/	?	/
CCOC(=O)c1c(C)oc2c1c(C(c1cccnc1)N1CCCCC1)c(O)c1ccccc12 (configuration not stated)	-13%	?	4%	?	?	?
CCCC[C@H]1COCCS(=O)(=O)N1Cc1ccc(C)cc1	5%	26µM*	-1%	6%	?	-9%
COc1ccc(CN2CCN(C(C)c3nnc(-c4ccccc4)o3)CC2)cc1F (configuration not stated)	/	/	-2%	/	/	/
CCc1ccccc1NC(=O)CCS(=O)(=O)c1ccc2c(c1)oc(=O)n2C	/	/	-4%	/	/	/
CC(C)(C)NC(=S)Nc1cccc(C(F)(F)F)c1	?	26µM*	?	12µM*	?	31%
COc1cccc(N2CCN(C(=O)c3ccc4c(=O)n(CCc5ccccc5)c(=O)[nH]c4c3)CC2)c1	/	7.3µM*	-3%	/	15µM*	/
